From PubChem BioAssay (NCI) come the findings set out here.

The nature of test [1]: NCI Yeast Anticancer Drug Screen. Data for the rad50 strain (AID 155).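 Further: 0% = growth of vehicle-only cultures of the same strain.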 The settings on record: S. cerevisiae rad50 strain growth inhibition; at 50.0 µM; hits give high values. Put shortly:
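Cells are treated with compound, grown, and their growth is then scored against vehicle-only cultures of the same repair-deficient yeast strain.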

Test [2] can be described thus: NCI Yeast Anticancer Drug Screen. Data for the mec2-1 strain (AID 157). The settings on record: S. cerevisiae mec2-1 strain, at 50.0 µM, hits give high values. Put shortly: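 Using mec2-1 yeast: add compound, measure growth, express inhibition versus vehicle-treated cultures.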
Test [3] in a line: NCI Yeast Anticancer Drug Screen. Data for the sgs1 mgt1 strain (AID 161).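 Further: 0% = growth of cultures given vehicle only.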 The following applies: S. cerevisiae sgs1 mgt1 strain, at 50.0 µM, hits give high values. The method in brief:
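This yeast growth screen uses a strain with defined DNA-repair lesions; compound-treated growth is compared with vehicle-treated growth.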

Test [4] is described as follows: NCI Yeast Anticancer Drug Screen. Data for the cln2 rad14 strain (AID 165).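 Further: 0% = growth equal to vehicle treated cultures.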 The following applies: S. cerevisiae cln2 rad14 strain, at 50.0 µM, hits give high values. Put shortly: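 Yeast strain cln2 rad14, bearing defects in cell cycle control and DNA repair, serves as the test system; values reflect growth inhibition compared with vehicle.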
Test [5] can be described thus: NCI Yeast Anticancer Drug Screen. Data for the bub3 strain (AID 167). The settings on record: S. cerevisiae bub3 mutant strain, at 50.0 µM, hits give high values. Put shortly: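 Part of a panel of yeast mutants defective in DNA damage repair or cell cycle regulation. Each strain is grown with compound, and inhibition is calculated relative to solvent-treated cultures.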

A short description of test [6]: NCI Yeast Anticancer Drug Screen. Data for the mlh1 rad18 strain (AID 175). The settings on record: S. cerevisiae mlh1 rad18 strain growth inhibition; at 50.0 µM; hits give high values. The method in brief:
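Steps: expose repair-defective yeast to compound; measure growth; express inhibition against vehicle-treated controls.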

About 79,000 compounds went through this panel and 15% of them were active in at least one assay; those are over-represented in the sample as a whole. Unmarked numbers belong to inactive results. Calls of active or inactive are those of the source. No stated cut-off is given here; in the data, active means growth inhibition above about 70%; inactive means the rest.

Take `CC1=C(C)CC2C(=O)c3c(O)ccc(O)c3C(=O)C2C1` (centres undefined): the growth inhibition is 28.9% in test [1]; 44.9% in test [2]; 52% in test [3]; 4.15% in test [4]; 39.9% in test [5]; 50.1% in test [6].

Turning to `O=C(CNc1ccccc1[N+](=O)[O-])Nn1cnc2ccc(S(=O)(=O)Nc3ccccc3[N+](=O)[O-])cc2c1=O`, the growth inhibition was 25.8% in test [1]; -1.25% in test [2]; 39.8% in test [3]; 15.1% in test [4]; 21.2% in test [5]; 28.5% in test [6].

Regarding `Cc1ccc(N(C(=O)Nc2ccc(F)c(Cl)c2)C2=NCC(C)S2)cc1` (centres undefined), the growth inhibition was -57.5% in test [1]; -14.4% in test [2]; -45% in test [3]; -13.7% in test [4]; -5.05% in test [5]; -51.4% in test [6].

On to `C(=C\c1ccc2ccc(/C=C/c3ccccc3)cc2c1)/c1ccccc1`, for which the growth inhibition in test [1] was -15.2%; in test [2], 14.7%; in test [3] it was 12.1%; in test [4], -26.8%; in test [5] it was 8.25%; in test [6], -17.1%.

On to `CCOC(=O)O/C(C)=C\c1ccccc1Cl`, for which the growth inhibition in test [1] was 0.4%; in test [2], -1.15%; in test [3] it was -7.75%; in test [4], 7.75%; in test [5] it was -5.85%; in test [6], 5.7%.

On to `O=S(=O)(O)c1ccccc1P(c1ccccc1)c1ccccc1`, for which the growth inhibition was 17.1% in test [1]; 17.7% in test [2]; 8.15% in test [3]; 36.1% in test [4]; 17.6% in test [5]; 14.6% in test [6].

Regarding `COc1ccc(-n2nnnc2C2(Nc3ccccc3)CCN(Cc3ccccc3)CC2)cc1`, the growth inhibition in test [1] is -22.4%; in test [2], -8.4%; in test [3] it was -1.4%; in test [4], 2.65%; in test [5], -2.15%; in test [6] it was 10.4%.

Turning to `O=C1Nc2noc(=O)nc2NO1`, the growth inhibition in test [1] is 13.1%; in test [2], 4.8%; in test [3] it was -0.35%; in test [4] it was -2.5%; in test [5], -22.4%; in test [6], -18.5%.

With `Cc1c(N/C=C(\C#N)C(=O)c2ccc(Cl)cc2)c(=O)n(-c2ccccc2)n1C`, the growth inhibition is -8.15% in test [1]; 6.6% in test [2]; -7.25% in test [3]; 27.2% in test [4]; 2.35% in test [5]; 30.9% in test [6].

For the molecule `COc1cc(CC(=O)O)c(Br)cc1C`, the growth inhibition is 5.95% in test [1]; 20.9% in test [2]; 4.15% in test [3]; 0.05% in test [4]; -0.85% in test [5]; -2.65% in test [6].

On to `CCOC(=O)c1c(-c2ccc([N+](=O)[O-])cc2)c(C#N)n(-c2ccccc2)c1C`, for which the growth inhibition in test [1] is -1.25%; in test [2] it was 36%; in test [3], 28.4%; in test [4], -7.95%; in test [5], 45.1%; in test [6], 6.1%.

`COc1ccc([N+](=O)[O-])c2c1CONC2c1c(CO)cnc(C)c1O` (centres undefined): the growth inhibition in test [1] is 35.1%; in test [2] it was -12.2%; in test [3] it was 27.2%; in test [4] it was -22.4%; in test [5], 5.3%; in test [6], -2.7%.

As for `Cc1ccc(S(=O)(=O)N(C)c2c(N)n(C)c(=O)n(C)c2=O)cc1`, the growth inhibition in test [1] is 2.3%; in test [2], 5.75%; in test [3], 0.7%; in test [4], -49.3%; in test [5], -5.55%; in test [6] it was -4.4%.

Turning to `O=C(N/N=C/c1ccc(Cl)cc1)c1ccccc1NC(=O)C1CC1`, the growth inhibition was -3.85% in test [1]; -14.2% in test [2]; 28% in test [3]; -23.6% in test [4]; 11.8% in test [5]; 33.2% in test [6].

In the case of `Cc1ccc(S(=O)(=O)N2N=C(c3ccccc3)CC2c2ccccc2)cc1` (centres undefined), the growth inhibition in test [1] was 83.1% (active); in test [2], 87.1% (active); in test [3] it was 88.4% (active); in test [4] it was 81% (active); in test [5] it was 82% (active); in test [6], 91% (active).

As for `CCNCc1cc(Nc2cc(C)nc(/N=C(\N)Nc3ccc(Cl)c(Cl)c3)n2)ccc1OC`, the growth inhibition in test [1] is 98.8% (active); in test [2], 99% (active); in test [3], 99.3% (active); in test [4] it was 97.5% (active); in test [5], 98.2% (active); in test [6], 98.4% (active).

On to `CC(C)(C)CC(C)(C)c1ccc(OCCOc2ccc(C(=O)Nc3ccc([N+](=O)[O-])cc3)cc2)cc1`, for which the growth inhibition is 49.9% in test [1]; -0.3% in test [2]; 42.5% in test [3]; 6% in test [4]; -5.65% in test [5]; 22.9% in test [6].

Turning to `CC(C)CCOC(=O)C1C(=O)CC(c2ccccc2)C1c1ccccc1` (centres undefined), the growth inhibition is 11.1% in test [1]; 3.5% in test [2]; -6.35% in test [3]; -0.15% in test [4]; 6% in test [5]; 6.25% in test [6].

Regarding `Cc1cccc(N=NC2Sc3nc4ccccc4n3C2=O)c1` (centres undefined), the growth inhibition in test [1] was -16.9%; in test [2], -19.4%; in test [3], -20.1%; in test [4], -9.25%; in test [5] it was 2.25%; in test [6], 2.9%.
